Several values for one entry are separate records, joined by “and”; a condition that tells them apart may be missing. Equal values may be shown once. Records with an inconclusive call do not appear. Activity calls are given as the source filed them. Rule for the calls: active = hit-call score of the fitted dose curve at least 0.9, where 1 is the maximum; inconclusive = response in the unintended direction; inactive = score below 0.9.
Key:
[1] = biological target: rat CYP2D1, Cyp2d1 (gene 266684) (UniProt P10633); assay: NVS_ADME_rCYP2D1: NovaScreen (NVS) CYP450-related Enzyme Activity (ADME) Assay for rat CYP2D1 (AID 2283122)
Procedure, shortened: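 Cell-free fluorescence enzyme-activity assay on extracted rat CYP2D1 protein, read 0.75 h after dosing. Primary screen in duplicate at 10 uM; qualifying chemicals then run in concentration-response to 20 uM max, loss-of-signal versus acetonitrile baseline.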

[2] = biological target: rat CYP2C11, Cyp2c11 (gene 29277) (UniProt P08683); assay: NVS_ADME_rCYP2C11: NovaScreen (NVS) CYP450-related Enzyme Activity (ADME) Assay for rat CYP2C11 (AID 2283118)
Procedure, shortened: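 Cell-free recombinant rat enzyme with fluorescent substrate; readout 0.33 h after dosing, loss of signal versus acetonitrile control. Initial duplicate single-point at 10 uM; actives rerun in concentration series.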

[3] = biological target: rat CYP2C12, Cyp2c12 (gene 25011) (UniProt P11510); assay: NVS_ADME_rCYP2C12: NovaScreen (NVS) CYP450-related Enzyme Activity (ADME) Assay for rat CYP2C12 (AID 2283119)
Procedure, shortened: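 Cell-free recombinant rat CYP2C12 activity read by fluorescence 0.5 h after dosing; loss of signal versus acetonitrile control. Primary screen in duplicate at 10 uM; actives then run in concentration-response format.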

rat CYP2C6, gene 293989 = assay: NVS_ADME_rCYP2C6: NovaScreen (NVS) CYP450-related Enzyme Activity (ADME) Assay for rat CYP2C6 (AID 2283120)
Procedure, shortened: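 Cell-free recombinant rat CYP2C6 with fluorogenic substrate, read by fluorescence 1 h after dosing; acetonitrile as negative control. Primary screen at 10 uM in duplicate, actives then in concentration-response up to 20 uM.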

[4] = biological target: human AMP-activated Protein Kinase, alpha 1 (AMPKa1), PRKAA1 (gene 5562) (UniProt Q13131); assay: NVS_ENZ_hAMPKa1: NovaScreen (NVS) Enzymatic Assay for human AMP-activated Protein Kinase, alpha 1 (AMPKa1) (AID 2283130)
Procedure: NVS_ENZ_hAMPKa1 is a biochemical, single-readout assay that uses extracted gene-proteins in a cell-free assay. Measurements were taken 1 hour after chemical dosing in a 384-well plate.NVS_ENZ_hAMPKa1 is one of one assay component(s) measured or calculated from the NVS_ENZ_hAMPKa1 assay. It is designed to make measurements of enzyme activity, a form of enzyme reporter, as detected with fluorescence intensity signals by Fluorescence and electrophoretic mobility shift technology.Data from the assay component NVS_ENZ_hAMPKa1 was analyzed into 1 assay endpoint. This assay endpoint, NVS_ENZ_hAMPKa1, was analyzed in the positive analysis fitting direction relative to DMSO as the negative control and baseline of activity. Using a type of enzyme reporter, loss-of-signal activity can be used to understand changes in the enzymatic activity as they relate to the gene PRKAA1. Furthermore, this assay endpoint can be referred to as a primary readout, because this assay has produced multiple assay endpoints where this one serves a enzymatic activity function. To generalize the intended target to other relatable targets, this assay endpoint is annotated to the kinase intended target family, where the subfamily is serine/threonine kinase. […]

[5] = biological target: rat CYP2C13, Cyp2c13 (gene 171521) (UniProt P20814); assay: NVS_ADME_rCYP2C13: NovaScreen (NVS) CYP450-related Enzyme Activity (ADME) Assay for rat CYP2C13 (AID 2283121)
Procedure: NVS_ADME_rCYP2C13 is a biochemical, single-readout assay that uses extracted gene-proteins in a cell-free assay. Measurements were taken 0.75 hour after chemical dosing in a 96-well plate.NVS_ADME_rCYP2C13 is one of one assay component(s) measured or calculated from the NVS_ADME_rCYP2C13 assay. It is designed to make measurements of enzyme activity, a form of enzyme reporter, as detected with fluorescence intensity signals by Fluorescence technology.Data from the assay component NVS_ADME_rCYP2C13 was analyzed into 1 assay endpoint. This assay endpoint, NVS_ADME_rCYP2C13, was analyzed in the positive analysis fitting direction relative to Acetonitrile as the negative control and baseline of activity. Using a type of enzyme reporter, loss-of-signal activity can be used to understand changes in the enzymatic activity as they relate to the gene Cyp2c13. Furthermore, this assay endpoint can be referred to as a primary readout, because this assay has produced multiple assay endpoints where this one serves a enzymatic activity function. To generalize the intended target to other relatable targets, this assay endpoint is annotated to the cyp intended target family, where the subfamily is xenobiotic metabolism.
(§1) Binding assays used specific radioligands (tritiated, iodinated) with non-radioactive competitive displacement ligands in agonist or antagonist protocols (as indicated) and various reference compounds and inhibitors to titrate specific binding to receptors and transporters. Most enzyme assays (CYPs, kinases, phosphatases, proteases, HDACs) used recombinant protein and specific substrates (fluorescence mostly, some colorimetric and radioactive) and inhibitors, followed by a biochemical separation of substrate and product. All assays for the biochemical HTS were initially run in duplicate at a single concentration (10 uM for CYP450 assays and 25 uM for all others). […] Each assay was run with positive and negative controls, and concurrent controls on every plate. The follow-up (secondary) screen tested active chemical-pairs in concentration series, as well as a few additional assays not tested in the primary screen, some selected negative inactives, and several cases re-run in the concentration series for confirmatory purposes.

[6] = biological target: human Acetylcholinesterase (AChE), ACHE (gene 43) (UniProt P22303); assay: NVS_ENZ_hAChE: NovaScreen (NVS) Enzymatic Assay for human Acetylcholinesterase (AChE) (AID 2283129)
Procedure: NVS_ENZ_hAChE is a biochemical, single-readout assay that uses extracted gene-proteins in a cell-free assay. Measurements were taken 0.33 hour after chemical dosing in a 96-well plate.NVS_ENZ_hAChE is one of one assay component(s) measured or calculated from the NVS_ENZ_hAChE assay. It is designed to make measurements of enzyme activity, a form of enzyme reporter, as detected with absorbance signals by Colorimetric technology.Data from the assay component NVS_ENZ_hAChE was analyzed into 1 assay endpoint. This assay endpoint, NVS_ENZ_hAChE, was analyzed in the positive analysis fitting direction relative to DMSO as the negative control and baseline of activity. Using a type of enzyme reporter, loss-of-signal activity can be used to understand changes in the enzymatic activity as they relate to the gene ACHE. Furthermore, this assay endpoint can be referred to as a primary readout, because this assay has produced multiple assay endpoints where this one serves a enzymatic activity function. To generalize the intended target to other relatable targets, this assay endpoint is annotated to the esterase intended target family, where the subfamily is acetylcholinesterase.
as §1

[7] = biological target: human Acid Phosphatase 1 (ACP1), ACP1 (gene 52) (UniProt P24666); assay: NVS_ENZ_hACP1: NovaScreen (NVS) Enzymatic Assay for human Acid Phosphatase 1 (ACP1) (AID 2283136)
Procedure, shortened: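 Recombinant enzyme expressed in Sf9 cells, tested cell-free; activity read by fluorescence with electrophoretic mobility shift separation of substrate and product, 1.5 h after dosing. Primary screen in duplicate at 25 uM, actives then run in concentration series; loss of signal versus DMSO.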

Caspase-1 (Homo sapiens) = Caspase-1 (Homo sapiens) (UniProt P29466); assay: NVS_ENZ_hCASP1: NovaScreen (NVS) Enzymatic Assay for human Caspase 1 (CASP1) (AID 2283132)
Procedure, shortened: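 Cell-free enzymatic assay with E. coli-expressed recombinant protein; fluorescence intensity read 1 hour after dosing. Single-concentration duplicate screen at 25 uM, then concentration-response up to 50 uM; activity fitted relative to DMSO, loss of signal meaning inhibition.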

[8] = biological target: human Caspase 2 (CASP2), CASP2 (gene 835) (UniProt P42575); assay: NVS_ENZ_hCASP2: NovaScreen (NVS) Enzymatic Assay for human Caspase 2 (CASP2) (AID 2283135)
Procedure, shortened: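 E. coli-expressed enzyme in a cell-free protease assay, fluorescence read 1 h after dosing. Compounds at 25 uM in duplicate, with concentration-response up to 50 uM for hits; loss of signal against DMSO baseline.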

Sequence of human Acid Phosphatase 1 (ACP1), ACP1 (gene 52) (P24666 whole entry, looked up): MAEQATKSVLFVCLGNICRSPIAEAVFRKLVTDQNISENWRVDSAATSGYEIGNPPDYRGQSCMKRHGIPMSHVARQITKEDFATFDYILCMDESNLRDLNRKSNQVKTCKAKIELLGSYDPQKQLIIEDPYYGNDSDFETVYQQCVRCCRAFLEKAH
Sequence of rat CYP2D1, Cyp2d1 (gene 266684) (P10633 whole entry, looked up): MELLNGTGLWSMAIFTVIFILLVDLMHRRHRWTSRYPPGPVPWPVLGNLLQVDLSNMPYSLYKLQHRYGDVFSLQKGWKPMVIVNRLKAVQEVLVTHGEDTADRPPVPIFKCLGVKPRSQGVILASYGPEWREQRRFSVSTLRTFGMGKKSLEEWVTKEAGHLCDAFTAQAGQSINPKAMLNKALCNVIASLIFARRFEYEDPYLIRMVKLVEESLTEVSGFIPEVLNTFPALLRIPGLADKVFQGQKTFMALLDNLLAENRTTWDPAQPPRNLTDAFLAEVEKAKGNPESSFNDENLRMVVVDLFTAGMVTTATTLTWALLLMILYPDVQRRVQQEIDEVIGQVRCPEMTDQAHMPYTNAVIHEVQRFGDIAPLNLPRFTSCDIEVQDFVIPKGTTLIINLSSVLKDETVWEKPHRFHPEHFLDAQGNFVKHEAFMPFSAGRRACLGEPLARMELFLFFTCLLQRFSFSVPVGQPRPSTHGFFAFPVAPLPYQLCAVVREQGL
Sequence of rat CYP2C12, Cyp2c12 (gene 25011) (P11510 whole entry, looked up): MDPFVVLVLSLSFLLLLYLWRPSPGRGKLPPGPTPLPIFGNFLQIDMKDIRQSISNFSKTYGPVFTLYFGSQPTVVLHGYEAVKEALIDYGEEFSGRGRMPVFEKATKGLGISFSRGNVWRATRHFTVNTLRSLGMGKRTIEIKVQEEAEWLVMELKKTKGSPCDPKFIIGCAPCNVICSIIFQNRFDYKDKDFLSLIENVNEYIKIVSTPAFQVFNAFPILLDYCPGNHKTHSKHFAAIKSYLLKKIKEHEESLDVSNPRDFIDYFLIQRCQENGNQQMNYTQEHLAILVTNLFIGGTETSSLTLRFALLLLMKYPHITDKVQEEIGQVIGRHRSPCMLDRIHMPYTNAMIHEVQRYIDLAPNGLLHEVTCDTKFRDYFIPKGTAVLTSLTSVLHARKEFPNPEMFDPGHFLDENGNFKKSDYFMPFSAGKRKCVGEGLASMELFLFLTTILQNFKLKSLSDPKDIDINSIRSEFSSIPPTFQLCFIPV
Sequence of human Acetylcholinesterase (AChE), ACHE (gene 43) (P22303 whole entry, looked up): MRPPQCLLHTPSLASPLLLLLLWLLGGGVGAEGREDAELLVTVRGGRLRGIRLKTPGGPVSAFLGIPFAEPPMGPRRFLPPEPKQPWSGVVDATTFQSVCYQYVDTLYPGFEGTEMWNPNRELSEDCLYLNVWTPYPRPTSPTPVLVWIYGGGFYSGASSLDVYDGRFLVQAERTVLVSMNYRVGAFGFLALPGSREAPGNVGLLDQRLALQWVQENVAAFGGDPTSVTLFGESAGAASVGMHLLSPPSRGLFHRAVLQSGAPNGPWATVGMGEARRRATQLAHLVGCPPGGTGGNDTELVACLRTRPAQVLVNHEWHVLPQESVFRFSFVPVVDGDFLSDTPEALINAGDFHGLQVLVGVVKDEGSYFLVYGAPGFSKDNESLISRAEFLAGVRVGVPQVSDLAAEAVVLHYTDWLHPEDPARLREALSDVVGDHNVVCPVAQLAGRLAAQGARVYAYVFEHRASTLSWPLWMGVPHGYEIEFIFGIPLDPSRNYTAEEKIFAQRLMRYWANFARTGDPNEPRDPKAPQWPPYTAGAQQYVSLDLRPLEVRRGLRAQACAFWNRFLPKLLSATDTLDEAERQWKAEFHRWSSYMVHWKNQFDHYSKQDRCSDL
Sequence of rat CYP2C13, Cyp2c13 (gene 171521) (P20814 whole entry, looked up): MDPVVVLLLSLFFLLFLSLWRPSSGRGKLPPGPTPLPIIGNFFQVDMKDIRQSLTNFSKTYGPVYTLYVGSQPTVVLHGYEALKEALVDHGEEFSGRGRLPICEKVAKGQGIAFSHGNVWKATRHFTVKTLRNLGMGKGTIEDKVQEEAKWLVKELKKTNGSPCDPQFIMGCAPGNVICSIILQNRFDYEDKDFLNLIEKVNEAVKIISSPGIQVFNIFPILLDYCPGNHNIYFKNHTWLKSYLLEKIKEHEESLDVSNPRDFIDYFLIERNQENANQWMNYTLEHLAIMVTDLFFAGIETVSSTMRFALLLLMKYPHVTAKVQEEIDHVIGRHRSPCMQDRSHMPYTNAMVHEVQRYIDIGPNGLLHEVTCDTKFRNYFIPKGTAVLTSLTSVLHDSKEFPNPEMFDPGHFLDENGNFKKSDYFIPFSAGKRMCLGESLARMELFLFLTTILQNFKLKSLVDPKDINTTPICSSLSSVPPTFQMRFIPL
Sequence of rat CYP2C11, Cyp2c11 (gene 29277) (P08683 whole entry, looked up): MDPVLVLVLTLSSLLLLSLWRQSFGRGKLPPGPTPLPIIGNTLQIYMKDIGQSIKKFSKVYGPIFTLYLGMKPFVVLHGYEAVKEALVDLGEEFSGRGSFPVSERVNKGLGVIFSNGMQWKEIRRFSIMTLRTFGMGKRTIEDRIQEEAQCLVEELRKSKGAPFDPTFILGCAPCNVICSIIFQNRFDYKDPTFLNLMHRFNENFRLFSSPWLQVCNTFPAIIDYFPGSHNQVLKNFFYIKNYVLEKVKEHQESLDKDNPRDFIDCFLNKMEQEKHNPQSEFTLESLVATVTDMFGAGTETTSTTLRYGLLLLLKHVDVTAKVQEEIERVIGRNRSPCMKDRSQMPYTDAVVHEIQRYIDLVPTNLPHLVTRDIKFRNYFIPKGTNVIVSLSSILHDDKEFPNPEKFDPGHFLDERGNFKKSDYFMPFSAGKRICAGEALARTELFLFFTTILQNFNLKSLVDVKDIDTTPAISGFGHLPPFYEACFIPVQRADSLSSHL
Sequence of human AMP-activated Protein Kinase, alpha 1 (AMPKa1), PRKAA1 (gene 5562) (Q13131 whole entry, looked up): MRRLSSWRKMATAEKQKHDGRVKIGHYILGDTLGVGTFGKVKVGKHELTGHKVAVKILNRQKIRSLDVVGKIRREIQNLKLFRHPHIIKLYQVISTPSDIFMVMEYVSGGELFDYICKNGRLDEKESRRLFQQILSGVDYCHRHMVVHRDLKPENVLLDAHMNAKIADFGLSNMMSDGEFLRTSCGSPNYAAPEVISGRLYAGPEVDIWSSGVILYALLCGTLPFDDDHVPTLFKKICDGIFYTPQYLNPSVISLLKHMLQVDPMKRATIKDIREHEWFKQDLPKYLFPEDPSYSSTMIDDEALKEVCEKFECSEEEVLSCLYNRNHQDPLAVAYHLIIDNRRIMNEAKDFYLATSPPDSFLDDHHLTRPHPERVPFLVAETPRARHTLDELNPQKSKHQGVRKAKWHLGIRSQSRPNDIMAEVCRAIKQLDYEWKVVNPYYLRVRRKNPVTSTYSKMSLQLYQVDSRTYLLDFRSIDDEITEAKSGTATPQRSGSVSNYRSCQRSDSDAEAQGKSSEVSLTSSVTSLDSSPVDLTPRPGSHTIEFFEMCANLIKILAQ
Sequence of Caspase-1 (Homo sapiens) (P29466 whole entry, looked up): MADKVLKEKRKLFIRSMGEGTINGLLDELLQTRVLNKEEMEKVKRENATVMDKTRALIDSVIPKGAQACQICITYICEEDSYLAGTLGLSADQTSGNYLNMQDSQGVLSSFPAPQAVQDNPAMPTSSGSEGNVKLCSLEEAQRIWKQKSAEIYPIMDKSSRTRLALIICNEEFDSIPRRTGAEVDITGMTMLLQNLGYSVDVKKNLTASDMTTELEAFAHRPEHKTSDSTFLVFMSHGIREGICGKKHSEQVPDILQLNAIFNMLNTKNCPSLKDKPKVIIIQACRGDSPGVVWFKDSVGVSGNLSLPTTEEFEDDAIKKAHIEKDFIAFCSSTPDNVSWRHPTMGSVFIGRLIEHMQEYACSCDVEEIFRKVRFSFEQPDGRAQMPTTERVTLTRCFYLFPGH
Sequence of human Caspase 2 (CASP2), CASP2 (gene 835) (P42575 whole entry, looked up): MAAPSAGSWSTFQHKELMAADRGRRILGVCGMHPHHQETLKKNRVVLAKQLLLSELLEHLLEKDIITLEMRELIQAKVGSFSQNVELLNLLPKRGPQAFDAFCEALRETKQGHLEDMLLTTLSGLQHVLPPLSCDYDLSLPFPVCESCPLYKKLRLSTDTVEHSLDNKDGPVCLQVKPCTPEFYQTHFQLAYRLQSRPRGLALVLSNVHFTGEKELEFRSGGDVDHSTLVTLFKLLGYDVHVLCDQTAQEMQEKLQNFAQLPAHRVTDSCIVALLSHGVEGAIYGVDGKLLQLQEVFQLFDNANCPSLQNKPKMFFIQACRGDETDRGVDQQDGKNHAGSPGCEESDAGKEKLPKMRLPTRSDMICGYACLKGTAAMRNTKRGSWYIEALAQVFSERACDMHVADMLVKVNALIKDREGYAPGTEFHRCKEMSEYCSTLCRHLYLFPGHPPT

Compound: CCOC(=O)C(Cl)Cc1cc(-n2nc(C)n(C(F)F)c2=O)c(F)cc1Cl (stereo not drawn)
- outcome [1]: inactive

Compound: OC(c1ccc(Cl)cc1)(c1cncnc1)c1ccccc1Cl (stereo not drawn)
- AC50 [2]: 6.58 µM (active)
- AC50 [3]: 3.99 µM (active)
- AC50 (rat CYP2C6, gene 293989): 1.39 µM (active)
- AC50 [1]: 7.23 µM (active)

Compound: CO/C=C(/C(=O)OC)c1ccccc1Oc1cc(Oc2ccccc2C#N)ncn1
- AC50 [2]: 2.81 µM (active)
- AC50 (rat CYP2C6, gene 293989): 2.12 µM (active)
- AC50 [1]: 5.45 µM (active)
- outcome [4]: inactive

Compound: CON(C)C(=O)Nc1ccc(Cl)c(Cl)c1
- AC50 [5]: 8.64 µM (active) and 6.6 µM (active)

Compound: CCCC1COC(Cn2cncn2)(c2ccc(Cl)cc2Cl)O1 (stereo not drawn)
- AC50 [2]: 1.45 µM (active)
- AC50 (rat CYP2C6, gene 293989): 2.45 µM (active)
- AC50 [1]: 6.88 µM (active)

Compound: CS/C(C)=N/OC(=O)N(C)SN(C)C(=O)O/N=C(\C)SC
- AC50 [2]: 3.66 µM (active)
- AC50 [3]: 1.12 µM (active)
- AC50 (rat CYP2C6, gene 293989): 3.63 µM (active)
- AC50 [6]: 4.85 µM (active)

Compound: O=C(Nc1ccccc1)Nc1ccnc(Cl)c1
- AC50 [5]: 10 µM (active)
- AC50 [1]: 10 µM (active)

Compound: COC(=O)N(OC)c1ccccc1COc1ccn(-c2ccc(Cl)cc2)n1
- AC50 [2]: 0.809 µM (active)
- outcome [1]: inactive

Compound: N#CC(CCc1ccc(Cl)cc1)(Cn1cncn1)c1ccccc1 (stereo not drawn)
- AC50 [2]: 0.267 µM (active)
- AC50 [3]: 0.25 µM (active)
- AC50 (rat CYP2C6, gene 293989): 1.44 µM (active)

Compound: C=CCC1=C(C)[C@@H](OC(=O)[C@@H]2[C@@H](C=C(C)C)C2(C)C)CC1=O
- AC50 [1]: 1.05 µM (active)
- outcome [7]: inactive

Compound: CN(C)C(=S)SSC(=S)N(C)C
- AC50 [3]: 1.98 µM (active)
- AC50 (rat CYP2C6, gene 293989): 1.28 µM (active)
- AC50 [5]: 0.991 µM (active)
- AC50 [6]: 10.6 µM (active)

Compound: COC(=O)C=C(C)OP(=O)(OC)OC
- AC50 [6]: 6 µM (active)

Compound: CCCN(CCC)c1c([N+](=O)[O-])cc(S(N)(=O)=O)cc1[N+](=O)[O-]
- outcome [2]: inactive
- AC50 [3]: 3.08 µM (active)
- AC50 (rat CYP2C6, gene 293989): 7.63 µM (active)
- outcome [7]: inactive

Compound: COP(=S)(OC)Oc1nc(Cl)c(Cl)cc1Cl
- outcome [6]: inactive

Compound: CNC(=S)S
- outcome [5]: inactive
- AC50 [6]: 39.9 µM (active)
- outcome (Caspase-1 (Homo sapiens)): inactive
- outcome [8]: inactive
- AC50 [7]: 9.04 µM (active)

Compound: COc1ccc(C(c2ccc(OC)cc2)C(Cl)(Cl)Cl)cc1
- outcome [2]: inactive
- outcome [3]: inactive
- AC50 (rat CYP2C6, gene 293989): 9.6 µM (active)
- outcome [5]: inactive

Compound: CCOP(=S)(OCC)SCn1c(=O)oc2cc(Cl)ccc21
- AC50 [2]: 0.993 µM (active)
- AC50 [3]: 2.17 µM (active)
- AC50 (rat CYP2C6, gene 293989): 0.336 µM (active)
- AC50 [5]: 2.09 µM (active)
- AC50 [1]: 7.17 µM (active)

Compound: Fc1ccc(Oc2ccnc3cc(Cl)cc(Cl)c23)cc1
- AC50 [2]: 15.6 µM (active)

Compound: O=C(O)c1nc(Cl)ccc1Cl
- outcome [6]: inactive

Compound: Cc1ccc(-c2c(Cl)nc(C#N)n2S(=O)(=O)N(C)C)cc1
- AC50 [2]: 6.13 µM (active)
- AC50 [1]: 13 µM (active)

Compound: CCOC(=O)CC(SP(=S)(OC)OC)C(=O)OCC (stereo not drawn)
- AC50 [2]: 0.399 µM (active)
- AC50 [3]: 6.05 µM (active)
- AC50 (rat CYP2C6, gene 293989): 0.0501 µM (active)
- AC50 [5]: 8.12 µM (active)

Compound: CC1COC(Cn2cncn2)(c2ccc(Oc3ccc(Cl)cc3)cc2Cl)O1 (stereo not drawn)
- AC50 [2]: 1.73 µM (active)
- AC50 [3]: 1.08 µM (active)
- AC50 (rat CYP2C6, gene 293989): 1.56 µM (active)
- AC50 [5]: 1.43 µM (active)
- AC50 [1]: 0.685 µM (active)

— PubChem BioAssay (EPA / NIEHS)
